Compound activity (PubChem BioAssay)
Shown are actives, neighbours in structure and some others; about 7.5% of the full set was active somewhere.
FLuc counter = counter-screen for miR-21 project: firefly luciferase inhibitors or activators; AID 588342; purified FLuc, Km substrates, luminescence inhibition; actives 6.9% (n = 360,000); Potency, µM (series often up to 57.5 µM), inactives show at the highest dose activity change, negative = inhibition, most hits filed as inhibitors;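 also: plate controls were vehicle for no effect and reference inhibitor for full effect; nearly all actives have a fitted effect of over 55% in size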
Target sequence (P08659 whole entry, looked up): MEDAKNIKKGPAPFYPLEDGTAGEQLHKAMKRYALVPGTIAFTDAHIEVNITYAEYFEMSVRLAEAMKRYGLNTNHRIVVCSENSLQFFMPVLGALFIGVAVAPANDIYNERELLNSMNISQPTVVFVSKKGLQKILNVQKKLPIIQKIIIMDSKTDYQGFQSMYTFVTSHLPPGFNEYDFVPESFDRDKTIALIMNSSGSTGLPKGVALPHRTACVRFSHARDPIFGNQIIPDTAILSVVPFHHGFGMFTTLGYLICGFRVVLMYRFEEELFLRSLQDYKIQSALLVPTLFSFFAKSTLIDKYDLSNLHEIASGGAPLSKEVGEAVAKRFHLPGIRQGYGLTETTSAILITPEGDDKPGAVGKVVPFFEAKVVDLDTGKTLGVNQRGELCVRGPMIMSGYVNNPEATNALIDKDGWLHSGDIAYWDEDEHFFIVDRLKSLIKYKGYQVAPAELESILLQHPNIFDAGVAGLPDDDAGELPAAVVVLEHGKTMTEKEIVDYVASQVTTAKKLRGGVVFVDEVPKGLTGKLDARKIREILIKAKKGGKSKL
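Purified P. pyralis luciferase, 10 nM final, with Km-level 10 uM D-luciferin and 10 uM ATP in 50 mM Tris acetate pH 7.5, 10 mM Mg acetate, 0.01% Tween-20, 0.05% BSA; 6-point qHTS titration about 60 µM downward; luminescence read.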
ELG1 genotoxic = induces genotoxicity in HEK293T cells with luciferase-tagged ELG1; Potency, µM (top dose mostly 46 µM), without a hit: at the highest dose activity change, positive = activation, actives largely listed as activators; actives 1.3% (n = 330,000); HEK293T ELG1-luciferase reporter, luminescence, 16 h; also: % of control where 0% means no effect; nearly all actives have a fitted effect of over 60% in size
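Screening used a luciferase reporter fused to human ELG1 in HEK293T cells. Luminescence was read on a CCD plate imager after 16 hr exposure and 30 min ONE-Glo incubation.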
Rab9 promoter act = activates the Rab9 promoter; AID 485297; actives 2.8% (n = 320,000); Huh7 Rab9 promoter-luciferase reporter, luminescence, 24 h; Potency, µM (top dose mostly 9.22 µM), for the others: top-dose activation, negative = inhibition, actives largely listed as activators; also: % of control where 0% means no effect; nearly all actives have a fitted effect of over 60% in size
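Cells were plated at 1500 per well in reduced-serum medium with 10% FBS and left 2 h. Compound in DMSO was then added for 24 h at 37 °C. Reporter signal was read by luminescence after 10 min with luciferase detection reagent.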
SMN2 splice enh = enhancers of SMN2 splice variant expression; HEK293 SMN2-luciferase splicing reporter, luminescence, 30-36 h; AID 1458; actives 2.8% (n = 210,000); Potency, µM (top dose mostly 46.1 µM), without a hit: at the highest dose activity change, positive = activation, most hits filed as activators; also: % of control where 0% means no effect; nearly all actives have a fitted effect of over 55% in size
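HEK293 cells carry an SMN2 […]–luciferase reporter in which exon 7 inclusion puts luciferase in frame. Cells were plated 10-12 h before compound addition, then incubated 30-36 h at 37C. ONE-Glo luminescence was read; sodium butyrate at 4.5 mM final served as control.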
NPC1 prom act = activators of NPC1 promoter | AID 485313 | actives 2.4% (n = 320,000) | Huh7 NPC1 promoter luciferase reporter, 24 h | Potency, µM (doses to about 9.22 µM), without a hit: at the highest dose activation, hits mostly activators; also: % of control where 0% means no effect; nearly all actives have a fitted effect of over 60% in size
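Quantitative HTS used a cell-based reporter: Huh7 cells stably bearing the NPC1 promoter upstream of luciferase were treated with compounds for 24 h, and promoter activation was read as luminescence.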
* = called active by the depositor; ? = inconclusive; . = no result given. Calls follow the shape of the dose curve; as a rule, active = well fitted curve in the direction sought with a large enough effect; inconclusive = small, poorly fitted or top-dose-only effect, or another doubt; inactive = no such curve, though single readings can be large; an effect the other way counts as inactive or inconclusive. Potency is read from the fitted curve at half-maximal effect.

SMILES	FLuc counter	ELG1 genotoxic	Rab9 promoter act	SMN2 splice enh	NPC1 prom act
Cn1ccnc1SCC(=O)c1ccc2ccccc2c1	8.5µM*	?	1µM*	?	2.2µM*
c1ccc(-c2cc3n(c2)CCc2ccccc2-3)cc1	4.8µM*	-6%	3.2µM*	11µM*	3.5µM*
CC(C)=CCC/C(C)=C/CNC(=O)C[C@H]1C[C@H](C(=O)N2CCOCC2)[C@@]2(C)c3[nH]c4cc(CCC(=O)N(C)C)ccc4c3CCN2C1=O	.	1%	.	.	.
Cn1ccnc1SCC(=O)c1cc2ccccc2o1	9.5µM*	?	?	3%	?
O=C(CS(=O)(=O)c1ccccc1)c1cc2ccccc2oc1=O	1.5µM*	5%	-1%	.	1%
O=C(N/N=C/c1ccc(OC(=O)c2cccs2)cc1)c1ccc(F)cc1	0%	11%	2%	27%	16%
CCOc1ccc(NC(=O)c2cc(OC)nc3ccccc23)cc1	-10%	18%	-25%	.	-18%
O=C(Cn1c(SCC(=O)N2CCc3ccccc32)nc2ccccc21)NC1CCCC1	4%	7%	0%	?	2%
O=S1(=O)c2ccc(Br)cc2OC(COCc2ccccc2)CN1Cc1ccccc1 (configuration not stated)	.	1%	.	.	.
O=C(c1ccccc1)N1CCN(c2ncnc3c(-c4ccccc4)nsc23)CC1	4%	-11%	-5%	.	-4%
CCOC(=O)C1CCN(C(=O)c2cc3cc4ccc(C)cc4nc3o2)CC1	?	?	0.45µM*	.	0.89µM*
O=C(Nc1cccc(Br)c1)c1cc2ccccc2o1	2.4µM*	?	2.8µM*	.	3.2µM*
COCCN(C(=O)c1ccccc1)c1nc(-c2ccc(OC)cc2)cs1	-16%	-3%	0%	.	-2%
CCn1c(C)c(C)c2cc(C(=O)NC3CCCCCC3)ccc21	12µM*	9%	?	.	16%
CCNC(=O)CN1C(=O)NC2(CCOc3ccccc32)C1=O (configuration not stated)	-1%	1%	2%	.	0%
Fc1ccccc1-c1nc(-c2ccccc2)oc1NC1CCCCC1	.	.	.	19%	.
COc1ccc(OCCCC(=O)ON=C(N)c2ccccc2C)cc1	2%	0%	-8%	.	0%
Cc1csc(=O)n1CC(=O)OCC(=O)NNC(=O)c1ccccc1	2%	2%	1%	.	-1%
Cc1cccc(Nc2ncnc3c2cnn3C)c1C	-1%	.	.	.	.
COc1ccc2cc(C3OCCO3)c(Cl)nc2c1	12µM*	?	2.5µM*	.	2.5µM*
Clc1ccc(-n2ncc3c(NCc4cccs4)ncnc32)cc1	4%	-5%	5%	-57%	3%
COc1ccccc1NC(=O)CSc1ccc(-c2ccc(-n3cccn3)cc2)nn1	1.5µM*	0%	13%	.	13%
COc1cccc(CNC(=O)C2CCCN(c3nn4cc(-c5ccc(C)cc5)nc4s3)C2)c1 (configuration not stated)	7.6µM*	.	.	.	.
Cc1ccc(C2=NN=C(NC(=O)CSc3nncn3C)SC2)cc1	2.4µM*	?	1.4µM*	8.9µM*	2.2µM*
CC(NC(=O)CN1C(=O)NC(C)(C2CC2)C1=O)c1ccc(F)cc1 (configuration not stated)	-1%	0%	-6%	.	0%
SMILES	FLuc counter	ELG1 genotoxic	Rab9 promoter act	SMN2 splice enh	NPC1 prom act
O=C(Nc1cccnc1)c1cc(-c2ccccc2O)on1	1.3µM*	-2%	-4%	.	0%
COc1cc2ccccc2cc1C(=O)Nc1cccc(-c2nc3cc(C)c(C)cc3o2)c1C	?	.	.	-4%	.
Cc1cnc(C(=O)OCC(=O)NCc2ccccc2)cn1	4%	-2%	17%	-3%	-1%
CS(=O)(=O)c1ccc(-c2nnc(NC(=O)c3ccco3)o2)cc1	12µM*	10%	-4%	.	0%
CCC(=O)Oc1ccc(C(=O)Nc2ccc([N+](=O)[O-])cc2)cc1	-11%	9%	?	14µM*	2.8µM*
CC(=O)N1CCc2cc(NC(=O)c3ccc(C)cc3)ccc21	3.8µM*	?	0.56µM*	11µM*	?
CC(=O)c1cccc(NC(=O)Cc2noc3ccccc23)c1	-5%	.	.	.	.
COc1ccccc1-n1c(C)cc(/C=C2\C(=N)N3N=C(CC(=O)N4CCOCC4)SC3=NC2=O)c1C	24µM*	7%	-2%	.	4%
O=C(Nc1cccc(F)c1)Nc1cccc(Cl)c1	24µM*	-2%	?	.	29%
CC(C)(C)NC(=S)NCCc1ccccc1	11µM*	?	1.8µM*	.	3.2µM*
Cc1ccc(C(=O)N/N=C\c2ccc[nH]2)cn1	?	16%	1%	-21%	1%
COc1ccc2c(CC(=O)OCC(=O)NC(=O)c3cccn3C)coc2c1	1%	2%	9%	3%	6%
CCC(C)NC(=O)c1[nH]c(C)c(C(=O)OC)c1C (configuration not stated)	-3%	-4%	-3%	7%	1%
Cc1cccnc1NC(=O)CNC(=O)c1cccs1	1%	0%	-5%	.	-3%
O=C(N/N=C/c1cccc2ccccc12)c1cccc(F)c1	21µM*	24%	28%	.	26%
CC(=O)Nc1ccc(-c2csc(Nc3ccc(Cl)cn3)n2)cc1	-20%	-4%	-4%	-42%	-3%
CCCn1c(=O)c(C(=O)Nc2ccccc2)c(O)c2ccccc21	4%	-7%	-1%	-20%	12%
Cc1ccc(NC(=S)NCC(C)C)cc1	19µM*	14%	14%	?	11%
O=[N+]([O-])c1cccc(N/N=C/c2cc([N+](=O)[O-])ccc2O)c1	?	?	30%	20%	?
CC(C)c1ccc(/C=C2\SC(=O)N(CC(=O)NC3C=CS(=O)(=O)C3)C2=O)cc1 (configuration not stated)	1.2µM*	5%	23%	.	26%
